# TRPV1 PAM – potentiators of human vanilloid receptor 1 (TRPV1); TRPV1-expressing cells, Fluo-8 calcium influx, capsaicin EC20 potentiation; potentiation, % at 8.33 µM; 320,000 compounds, 0.02% hits; AID 540277; in the data active = potentiation above about 80%; inconclusive = between about 30% and that limit; note: 0% is about no effect
#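 Fluo-8 calcium influx in TRPV1-expressing cells, kinetic read (ex 480/em 520 nm). Compound added and read 3 min for agonist activity, followed by capsaicin at EC20 final and 2 min further read for enhancement.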
# TRPML1 inh – human mucolipin-1 channel inhibition | 390,000 compounds, 0.02% hits | TRPML1-inducible cells, Ca2+ dye fluorescence, FDSS; stronger effect = lower value; inhibition of EC80 agonist-evoked calcium signal | AID 624415 | activity change, negative = inhibition, % (test concentration not listed) | Q9GZU1; in the data active = activity change below about -50%; inconclusive = between about -30% and that limit;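 note: stimulus is agonist 54-4 at its EC80 concentration; % is set by controls: 0 for no effect and ±100 for the full control effect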
# Target sequence (Q9GZU1 whole entry, looked up): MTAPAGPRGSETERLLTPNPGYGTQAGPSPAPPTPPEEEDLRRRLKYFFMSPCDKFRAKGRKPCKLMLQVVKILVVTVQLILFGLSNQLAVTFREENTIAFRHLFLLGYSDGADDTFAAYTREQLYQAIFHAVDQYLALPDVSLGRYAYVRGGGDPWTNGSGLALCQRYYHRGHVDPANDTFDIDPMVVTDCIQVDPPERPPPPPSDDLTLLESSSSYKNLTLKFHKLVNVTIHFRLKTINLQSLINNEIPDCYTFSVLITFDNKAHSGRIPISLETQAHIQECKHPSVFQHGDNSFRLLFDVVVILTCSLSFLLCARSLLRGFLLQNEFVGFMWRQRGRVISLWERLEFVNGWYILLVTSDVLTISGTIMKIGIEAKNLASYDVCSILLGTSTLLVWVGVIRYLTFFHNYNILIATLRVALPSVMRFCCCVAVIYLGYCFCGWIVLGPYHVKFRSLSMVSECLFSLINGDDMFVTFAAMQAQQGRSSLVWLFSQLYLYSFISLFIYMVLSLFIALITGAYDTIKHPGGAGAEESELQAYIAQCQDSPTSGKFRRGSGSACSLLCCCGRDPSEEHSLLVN
#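 TRPML1-DL cells, Tet-induced overnight (~16 h, 37 °C) at 1,500 cells/well, were loaded with Ca8 no-wash dye plus quencher for 45-90 min at room temperature. Compounds were pinned during FDSS kinetic reading; agonist 54-4 at EC80 (4 uM final) then added.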
# TRPML1 agonist – activates the human TRPML1 channel. Q9GZU1. TRPML1-expressing cells, Ca2+ dye fluorescence, FDSS. activation, % (test concentration not listed). 410,000 compounds, 0.12% hits. AID 624414; in the data active = activation above about 50%; inconclusive = mostly about 30% to 49%; note: 0% is about no effect
#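 Calcium fluorescence on an FDSS kinetic reader gave the read-out. Tet-induced TRPML1-DL cells were plated overnight, dye-loaded (Ca8 with quencher, 45-90 min, room temperature, dark), then read 110 s after compound addition, and again 110 s after 4uM final 54-4 (EC80).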
# TRPV1 agonist – agonists of human vanilloid receptor 1 (TRPV1); Q8NER1; TRPV1-expressing cells, Fluo-8 calcium influx, agonist mode; activation, % at 8.33 µM; 320,000 compounds, 0.19% hits; in the data active = activation above about 80%; inconclusive = between about 30% and that limit; note: 0% is about no effect
#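 Cells expressing TRPV1 were dye-loaded with Fluo-8 and read kinetically: 10 s baseline, 3 min after compound (agonist portion), then 2 min after EC20 capsaicin (allosteric enhancer portion). Calcium-bound dye fluorescence at 480/520 nm.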
# Starred values were filed as active, the others as inactive; ? = inconclusive; . = no result shown. Hits are enriched below; roughly 0.27% of the tested compounds scored in any of these assays.
SMILES,TRPV1 PAM,TRPML1 inh,TRPML1 agonist,TRPV1 agonist
Cn1cccc1C(=O)OCC(=O)Nc1cc(C(C)(C)C)nn1-c1ccccc1,23,5,1,2
O=C(Nc1ccc(Cl)cc1)c1csc(-c2ccccc2)n1,-25,49,3,81*
CCc1ccc(NC(=O)CNCc2ccc(OC)c(OC)c2)cc1,-17,27,0,85*
CC(C)CCNC(=O)C1CCN(Cc2cccc(OCc3ccccc3)c2)CC1,27,-17,0,92*
O=C(N/N=C\c1ccc(F)cc1)c1ccc(F)cc1,-22,29,-1,82*
CN1C(=O)/C(=C\c2ccc(N(C)C)cc2)OC1=S,4,-7,82*,?
CCc1ccc2oc(C(=O)Nc3cccnc3)c(C)c2c1,-9,.,.,89*
Cc1ccc(S(=O)(=O)N2CCOCC2)cc1C(=O)Nc1ccc2c(c1)CCC2,-25,19,2,83*
CCN(Cc1ccccc1)C(=O)CSc1nc(C)cc(C)c1C#N,-4,-17,1,17
COCCNC(=O)c1c[nH]c2ccc(S(=O)(=O)N3CCOCC3)cc2c1=O,12,-3,0,-2
O=C(Nc1ccc(Nc2ccccc2)cc1)c1ccc(Cl)cc1,.,9,-1,.
COc1ccccc1/C=C/C(=O)Nc1cccc(C(C)=O)c1,-1,-28,1,?
C=CCC1=C/C(=C\c2c(N)n3nc(CC(=O)N4CCCC4)sc3nc2=O)C=C(OC)C1=O,-28,-10,68*,?
C/C(=N\Nc1ccc2nncn2n1)c1ccc(Cl)s1,-11,-3,-1,115*
Cc1cc(C(=O)NNC(=O)c2ccc(C(F)(F)F)cc2)no1,2,-16,0,-5
COc1cc(CCC(O)CC(=O)CCc2ccccc2)ccc1O (centres undefined),14,.,.,84*
CC1CCN(C(=O)c2ccccc2NC(=O)Nc2ccccc2)CC1,12,-5,0,-1
Cc1ccc(C(=O)Nc2ccc(S(=O)(=O)N3CCCC3)cc2)cc1,-40,12,0,85*
CNC(=O)c1csc(-c2ccc(Cl)cc2)n1,-21,-5,2,84*
O=C(NCCSCc1ccccc1)c1ccc(F)cc1,-21,6,0,81*
COc1ccc(C(=O)NNC(=S)NC(=O)c2cccs2)cc1,6,-15,4,3
Cc1cccc2nc(-c3ccccc3)nc(N3CCC(O)(c4ccc(Cl)cc4)CC3)c12,5,7,0,4
CC(C)(C)c1ccc(C(=O)NNC(=O)C2CCCCC2)cc1,-17,5,5,90*
CCN1/C(=C/c2ccc3cc(C)cc(C)c3[n+]2CC)Sc2cc(C)ccc21,12,-24,24,13
CC(C)(C)c1csc(NC(=O)c2ccccc2O)n1,-17,-15,0,24
SMILES,TRPV1 PAM,TRPML1 inh,TRPML1 agonist,TRPV1 agonist
COc1cc2c(cc1OC)C(C(=O)Nc1ccccn1)C(c1cccnc1)N(C)C2=O (centres undefined),15,-52*,1,-2
S=c1[nH]nc(-c2cc(-c3ccco3)[nH]n2)n1-c1cccc2ccccc12,-16,-8,0,0
CCCCN(C(=O)c1ccc(S(=O)(=O)N(C)C)cc1)c1nc2ccccc2s1,27,-9,3,2
COc1ccc(N2CCN(C(c3cccc(OC)c3OC)c3nnnn3C3CCCC3)CC2)cc1 (centres undefined),4,-11,20,7
O=c1ccc2[n+]([O-])c3ccc(O)cc3oc-2c1,-5,-3,1,2
O=C(Cc1ccccc1)NCCSCc1ccccc1,-10,-27,0,17
COc1ccc(NC2c3ccccc3C(=O)N2Cc2ccc3c(c2)OCO3)cc1 (centres undefined),3,19,0,102*
C=C(C)c1cccc(C(C)(C)NC(=O)Nc2ccc(C(N)=O)cc2)c1,-6,1,0,?
CN(C)c1ccc(/C=C/c2nc3ccccc3c(=O)n2-c2ccc(C(=O)O)cc2)cc1,-14,19,64*,?
COc1cc(C(=O)Nc2cccc(C(C)=O)c2)cc(OC)c1OC,-10,-1,0,-1
